Source: PubChem BioAssay (EPA / NIEHS)
Inconclusive results are not listed. Calls of active or inactive are those of the source. The calls were made as follows, unless noted: active = hit-call score of the fitted dose curve at least 0.9, where 1 is the maximum; inconclusive = response in the unintended direction; inactive = score below 0.9.

Tests used:
[1] = VALA_TUBHUV_Antagonist_TubuleLength: VALA Sciences human Umbilical Vein Endothelial Tubule Formation (TUBHUV) Antagonism Assay (AID 2284325)
Method: VALA_TUBHUV_Antagonist is a cell-based, multiplexed assay that uses human umbilical vein endothelial cells (HUVEC). Measurements were taken 72 hours after chemical dosing in a 96-well plate.VALA_TUBHUV_Antagonist_TubuleLength is the one of two assay components measured from the VALA_TUBHUV_Antagonist assay. It is designed to make measurements of tubulogenesis, a form of morphology reporter, as detected with fluorescence intensity signals by HCS Fluorescent Imaging technology. This VALA_TUBHUV_Antagonist assay was designed to detect chemical suppression of tubulogenesis, i.e. antagonism.Data from the assay component VALA_TUBHUV_Antagonist_TubuleLength was analyzed at the endpoint, VALA_TUBHUV_Antagonist_TubuleLength, in the positive analysis fitting direction relative to DMSO as the negative control and baseline of activity. Using a type of morphology reporter, loss-of-signal activity can be used to understand developmental effects. To generalize the intended target to other relatable targets, this assay endpoint is annotated to the neurodevelopment intended target family, where the subfamily is tubulogenesis.
This HUVEC-HDF assay was designed to detect chemical suppression of tubulogenesis, i.e. antagonism. […]

[2] = VALA_MIGHUV1_ScratchOnly_CellCount: Viability Assessment in the VALA Sciences human Umbilical Vein Endothelial Cell Migration (MIGHUV) Assay, Scratch Wound Inhibited Recovery (AID 2284327)
In short: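 Hoechst-stained nuclei in the scratch wound were counted by high-content imaging after a 24 h recovery period. Scratched HUVEC monolayers received 6-point concentration series, triplicate, in 0.1% DMSO, fit against DMSO.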

[3] = IUF_NPC1_cytotoxicity_72hr: Cytotoxicity Assessment at 72 hours in the Leibniz Research Institute for Environmental Medicine (IUF) Neural Progenitor Cell Proliferation Assay (NPC1) (AID 2284332);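 also: rising LDH signal means more cytotoxicity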
In short: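 Cytotoxicity by LDH membrane-integrity assay on medium supernatants, fluorescence via resazurin reduction, after 3-day single exposure of primary hNPC spheres at 37C, pH 7.2-7.6 with growth factors. Fitted upward against baseline.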

[4] = CCTE_Deisenroth_H295R-HTRF_384WELL_ESTRADIOL: CCTE's H295R-HTRF Assay Evaluation of Estradiol Concentration, Deisenroth Lab (AID 2284361; active = hit-call score of the fitted dose curve at least 0.9, where 1 is the maximum; inactive = score below 0.9); conditions: actives raise or lower the signal
In short: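 Estradiol secreted into medium by H295R adrenocortical cells, quantified by HTRF after 48 h dosing over a nine-point 0.001 - 100 uM final range; gain or loss versus DMSO. Parallel ATP-luminescence viability readout; n=5 experiments.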

[5] = CCTE_Deisenroth_H295R-HTRF_384WELL_TESTOSTERONE: CCTE's H295R-HTRF Assay Evaluation of Testosterone Concentration, Deisenroth Lab (AID 2284373; active = hit-call score of the fitted dose curve at least 0.9, where 1 is the maximum; inactive = score below 0.9); conditions: actives raise or lower the signal
In short: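 H295R cells were acclimated 24 h, then exposed 48 h to nine concentrations (0.001–100 uM final) in technical triplicate, n=5. Testosterone in conditioned medium was measured by HTRF (em 620/665 nm). Fitting was bidirectional versus DMSO; CellTiter-Glo viability ran on the same plates.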

[6] = CCTE_Deisenroth_H295R-HTRF_384WELL_CTOX: Cytotoxicity Assessment in CCTE's H295R-HTRF Assay, Deisenroth Lab (AID 2284380)
In short: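 Luminescent ATP viability readout (CellTiter-Glo 2.0), multiplexed on plates used for hormone sampling, after 48 h chemical exposure. Human H295R cells; final concentrations 0.001–100 uM in nine steps, technical triplicates, five experiments; DMSO baseline.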

SMILES: CCCC(CCC)C(=O)O
- outcome [1]: inactive

SMILES: CCCCCCCCCC
- outcome [2]: inactive

SMILES: Cn1cc[nH]c1=S
- outcome [2]: inactive
- outcome [3]: inactive

SMILES: Nc1ccn([C@@H]2O[C@H](CO)[C@@H](O)[C@@H]2O)c(=O)n1
- outcome [3]: inactive

SMILES: CC(C)C(=O)Nc1ccc([N+](=O)[O-])c(C(F)(F)F)c1
- outcome [4]: inactive
- outcome [5]: inactive
- AC50 [6]: 66.7 µM (active)
